Hit rate of the full screen: of about 5,500 compounds, about 2,000 (36%) were called active. Roughly 18% stayed inconclusive and do not appear here. Some of the results follow. Unmarked numbers belong to inactive results. No stated cut-off is given here; in the data, active means normalized growth mostly below about 0.91 (no sharp cut-off); inconclusive means no clear call, values can overlap the other calls; inactive means mostly above about 0.92.
Test: chemical genetic growth profiling, strain panel (AID 1159580);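 further: tested at 20 µM; growth read once vehicle control cultures reached saturation at 30 °C; 1 = growth at the plate median or of vehicle wells; lower values mean less growth of the strain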
Settings: growth OD

C#C[C@]1(O)CCC2C3CCc4cc(O)ccc4C3CC[C@@]21C (stereo partly drawn)
normalized growth (S. cerevisiae deletion strains, locus YJR043C, strain POL32, active compounds read low): 0.927
normalized growth (S. cerevisiae deletion strains, locus YJR066W, strain TOR1, active compounds read low): 0.81 (active)
normalized growth (S. cerevisiae deletion strains, locus YKL009W, strain mrt4, active compounds read low): 0.827 (active)
normalized growth (S. cerevisiae deletion strains, locus YKL068W, active compounds read low): 1.03
normalized growth (S. cerevisiae deletion strains, locus YKL085W, strain MDH1 (second series), active compounds read low): 1.01
normalized growth (S. cerevisiae deletion strains, locus YKL085W, strain MDH1, active compounds read low): 1.01
normalized growth (S. cerevisiae deletion strains, locus YKL160W, strain elf1, active compounds read low): 0.996
normalized growth (S. cerevisiae deletion strains, locus YKR001C, strain vps1, active compounds read low): 0.959
normalized growth (S. cerevisiae deletion strains, locus YKR026C, strain gcn3, active compounds read low): 1.05
normalized growth (S. cerevisiae deletion strains, locus YKR091W, strain srl3, active compounds read low): 1.02
normalized growth (S. cerevisiae deletion strains, locus YLL001W, strain dnm1, active compounds read low): 1.05
normalized growth (S. cerevisiae deletion strains, locus YLL026W, active compounds read low): 1.01
normalized growth (S. cerevisiae deletion strains, locus YLL041C, strain sdh2, active compounds read low): 1.03
normalized growth (S. cerevisiae deletion strains, locus YLR027C, strain aat2, active compounds read low): 0.938
normalized growth (S. cerevisiae deletion strains, locus YLR039C, strain RIC1, active compounds read low): 0.766
normalized growth (S. cerevisiae deletion strains, locus YLR058C, strain SHM2, active compounds read low): 0.995
normalized growth (S. cerevisiae deletion strains, locus YLR102C, strain apc9, active compounds read low): 1.03
normalized growth (S. cerevisiae deletion strains, locus YLR113W, strain HOG1, active compounds read low): 1.05
normalized growth (S. cerevisiae deletion strains, locus YLR221C, strain rsa3, active compounds read low): 0.965
normalized growth (S. cerevisiae deletion strains, locus YLR258W, strain gsy2, active compounds read low): 0.982
normalized growth (S. cerevisiae deletion strains, locus YLR262C, strain YPT6 (second series), active compounds read low): 0.735 (active)
normalized growth (S. cerevisiae deletion strains, locus YLR262C, strain YPT6, active compounds read low): 0.683
normalized growth (S. cerevisiae deletion strains, locus YLR268W, strain sec22, active compounds read low): 0.91
normalized growth (S. cerevisiae deletion strains, locus YLR320W, strain mms22, active compounds read low): 0.898
normalized growth (S. cerevisiae deletion strains, locus YLR330W, strain CHS5, active compounds read low): 1.01
normalized growth (S. cerevisiae deletion strains, locus YLR342W, strain FKS1 (second series), active compounds read low): 0.724 (active)
normalized growth (S. cerevisiae deletion strains, locus YLR342W, strain FKS1, active compounds read low): 0.983
normalized growth (S. cerevisiae deletion strains, locus YLR357W, strain rsc2, active compounds read low): 1.1
normalized growth (S. cerevisiae deletion strains, locus YLR370C, strain arc18, active compounds read low): 1.03
normalized growth (S. cerevisiae deletion strains, locus YLR371W, strain rom2, active compounds read low): 1.03
normalized growth (S. cerevisiae deletion strains, locus YLR384C, strain iki3, active compounds read low): 1.04
normalized growth (S. cerevisiae deletion strains, locus YLR418C, strain cdc73, active compounds read low): 0.791 (active)
normalized growth (S. cerevisiae deletion strains, locus YML016C, strain PPZ1, active compounds read low): 1.03
normalized growth (S. cerevisiae deletion strains, locus YML032C, strain rad52, active compounds read low): 0.913
normalized growth (S. cerevisiae deletion strains, locus YML120C, strain ndi1, active compounds read low): 0.985
normalized growth (S. cerevisiae deletion strains, locus YML124C, strain tub3, active compounds read low): 1.03
normalized growth (S. cerevisiae deletion strains, locus YMR058W, strain fet3, active compounds read low): 0.947
normalized growth (S. cerevisiae deletion strains, locus YMR078C, strain ctf18, active compounds read low): 1.02
normalized growth (S. cerevisiae deletion strains, locus YMR125W, strain sto1, active compounds read low): 1.13 [resistant] (active)
normalized growth (S. cerevisiae deletion strains, locus YMR129W, active compounds read low): 1.02
normalized growth (S. cerevisiae deletion strains, locus YMR205C, strain PFK2, active compounds read low): 0.995
normalized growth (S. cerevisiae deletion strains, locus YMR223W, strain ubp8, active compounds read low): 0.948
normalized growth (S. cerevisiae deletion strains, locus YMR231W, strain pep5, active compounds read low): 1.02
normalized growth (S. cerevisiae deletion strains, locus YMR307W, strain GAS1, active compounds read low): 0.681
normalized growth (S. cerevisiae deletion strains, locus YNL067W, strain RPL9B, active compounds read low): 0.9
normalized growth (S. cerevisiae deletion strains, locus YNL071W, strain lat1, active compounds read low): 0.97
normalized growth (S. cerevisiae deletion strains, locus YNL183C, strain NPR1, active compounds read low): 0.91
normalized growth (S. cerevisiae deletion strains, locus YNL209W, strain ssb2, active compounds read low): 1.02
normalized growth (S. cerevisiae deletion strains, locus YNL233W, strain BNI4, active compounds read low): 0.928
normalized growth (S. cerevisiae deletion strains, locus YNL248C, strain rpa49, active compounds read low): 0.955
normalized growth (S. cerevisiae deletion strains, locus YNL250W, strain rad50, active compounds read low): 0.989
normalized growth (S. cerevisiae deletion strains, locus YNL271C, strain bni1, active compounds read low): 0.968
normalized growth (S. cerevisiae deletion strains, locus YNL298W, strain CLA4, active compounds read low): 0.909
normalized growth (S. cerevisiae deletion strains, locus YNL307C, strain MCK1, active compounds read low): 0.813 (active)
normalized growth (S. cerevisiae deletion strains, locus YNL322C, strain KRE1 (second series), active compounds read low): 1.03
normalized growth (S. cerevisiae deletion strains, locus YNL322C, strain KRE1, active compounds read low): 1.01
normalized growth (S. cerevisiae deletion strains, locus YNR049C, strain mso1, active compounds read low): 1.04
normalized growth (S. cerevisiae deletion strains, locus YNR052C, strain pop2, active compounds read low): 0.965
normalized growth (S. cerevisiae deletion strains, locus YOL006C, strain TOP1, active compounds read low): 0.726
normalized growth (S. cerevisiae deletion strains, locus YOL012C, strain htz1): 2.07
normalized growth (S. cerevisiae deletion strains, locus YOL147C, strain pex11, active compounds read low): 1.02
normalized growth (S. cerevisiae deletion strains, locus YOR001W, strain rrp6, active compounds read low): 0.939
normalized growth (S. cerevisiae deletion strains, locus YOR061W, strain CKA2, active compounds read low): 1.01
normalized growth (S. cerevisiae deletion strains, locus YOR069W, strain VPS5, active compounds read low): 1.02
normalized growth (S. cerevisiae deletion strains, locus YOR070C, strain gyp1, active compounds read low): 0.987
normalized growth (S. cerevisiae deletion strains, locus YOR080W, strain dia2, active compounds read low): 1.01
normalized growth (S. cerevisiae deletion strains, locus YOR083W, strain WHI5, active compounds read low): 0.974
normalized growth (S. cerevisiae deletion strains, locus YOR106W, strain vam3, active compounds read low): 0.938
normalized growth (S. cerevisiae deletion strains, locus YOR136W, strain idh2, active compounds read low): 1.01
normalized growth (S. cerevisiae deletion strains, locus YOR144C, strain elg1, active compounds read low): 0.998
normalized growth (S. cerevisiae deletion strains, locus YOR184W, strain ser1, active compounds read low): 0.624 (active)
normalized growth (S. cerevisiae deletion strains, locus YOR231W, strain MKK1, active compounds read low): 0.95
normalized growth (S. cerevisiae deletion strains, locus YOR265W, strain rbl2, active compounds read low): 1.03
normalized growth (S. cerevisiae deletion strains, locus YOR270C, strain vph1, active compounds read low): 0.905
normalized growth (S. cerevisiae deletion strains, locus YOR290C, strain snf2, active compounds read low): 0.908
normalized growth (S. cerevisiae deletion strains, locus YOR316C, strain cot1, active compounds read low): 1.04
normalized growth (S. cerevisiae deletion strains, locus YPL051W, strain arl3, active compounds read low): 0.91 (active)
normalized growth (S. cerevisiae deletion strains, locus YPL078C, strain atp4, active compounds read low): 0.915
normalized growth (S. cerevisiae deletion strains, locus YPL106C, strain sse1, active compounds read low): 1.14
normalized growth (S. cerevisiae deletion strains, locus YPL240C, strain hsp82, active compounds read low): 1.02
normalized growth (S. cerevisiae deletion strains, locus YPL241C, strain CIN2, active compounds read low): 1.03
normalized growth (S. cerevisiae deletion strains, locus YPL256C, strain CLN2, active compounds read low): 1.03
normalized growth (S. cerevisiae deletion strains, locus YPR119W, strain clb2, active compounds read low): 1.04
normalized growth (S. cerevisiae deletion strains, locus YPR141C, strain kar3, active compounds read low): 1.04
normalized growth (S. cerevisiae deletion strains, locus YPR163C, strain tif3, active compounds read low): 0.934
normalized growth (S. cerevisiae deletion strains, locus YPR167C, strain met16, active compounds read low): 1.01
normalized growth (S. cerevisiae deletion strains, strain wtn01, active compounds read low): 0.906
normalized growth (S. cerevisiae strains, strain wild type, active compounds read low): 0.999

— PubChem BioAssay AID1159580 (chemical genetic matrix, 2015)
